Like-named read-outs stand apart in the source and are kept apart here.

Data on eleven molecules can be found in PMC11062922 (Nature Chemical Biology, 2023).

Holding throughout (design): species or system human, MV4-11 + K-562 + COLO205 + SK-N-BE2 + OVCAR-8
One assay relates to CSK. Conditions: read-out: apparent Kd, n = 1.
In a further assay the test system is EPHB3. Conditions: read-out: apparent Kd, n = 1.
For a further assay, the system named is MAPKAPK2. Conditions: read-out: apparent Kd, n = 1.
Another assay relates to RIPK2. Conditions: read-out: apparent Kd, n = 1.
The subject of another assay is AXL. Conditions: read-out: apparent Kd, n = 1.
A further assay concerns EPHA1. Conditions: read-out: apparent Kd, n = 1.
The next assay concerns ULK1. Conditions: read-out: apparent Kd, n = 1.
For another assay, the system named is CDC42BPA. Conditions: read-out: apparent Kd; compound concentrations: 100 nM and 1000 nM (sheet 'Samples'), CATDS: 1.08451954536147E-2; n = 1.
In a further assay the test system is CDC42BPG. Conditions: read-out: apparent Kd, n = 1.
A further assay relates to MTOR. Conditions: read-out: apparent Kd, n = 1.
Another assay concerns PRKG1. Conditions: read-out: apparent Kd, n = 1.
The next assay deals with ROCK1. Conditions: read-out: apparent Kd, n = 1.
The next assay deals with LYN. Conditions: read-out: apparent Kd; compound concentrations:100 nM and 1000 nM (sheet 'Samples'); n = 1.
For a further assay, the system named is PKN2. Conditions: read-out: apparent Kd, n = 1.
In the next assay the test system is PIK3CG. Conditions: read-out: apparent Kd, n = 1.
The mark [1] stands for this setting: compound concentrations:100 nM and 1000 nM (sheet 'Samples').

With `CC(C)N1CCC(n2cnc(-c3ccc(F)cc3)c2-c2ccnc(N)n2)CC1` [SB-223132], the potency estimated from few doses in the assay on CSK (setting [1]) is 898 nM; in the assay on EPHB3 (setting [1]), 1410 nM; in the assay on MAPKAPK2 (setting [1]) it was 7.02 nM; in the assay with RIPK2 (setting [1]) it was 559 nM.

In the case of `CCOC(=O)N1CCC(n2cnc(-c3ccc(F)cc3)c2-c2ccnc(N)n2)CC1` [SB-219952], the potency estimated from few doses in the assay with AXL (compound concentrations: 100 nM and 1000 nM (sheet 'Samples'), CATDS: 1.0061198930866599E-2) is 853 nM; with CSK (compound concentrations: 100 nM and 1000 nM (sheet 'Samples'), CATDS: 1.06273677269496E-2), 745 nM; in the assay on EPHA1 (compound concentrations: 100 nM and 1000 nM (sheet 'Samples'), CATDS: 1.16401500305403E-2), 603 nM; in the assay on EPHB3 (compound concentrations: 100 nM and 1000 nM (sheet 'Samples'), CATDS: 9.5797280308489805E-3), 971 nM; with MAPKAPK2 (compound concentrations: 100 nM and 1000 nM (sheet 'Samples'), CATDS: 4.5642459422858099E-2) it was 60.7 nM; in the assay on RIPK2 (compound concentrations: 100 nM and 1000 nM (sheet 'Samples'), CATDS: 1.44232329790909E-2), 387 nM. For the same molecule, the potency estimated from few doses with ULK1 (compound concentrations: 100 nM and 1000 nM (sheet 'Samples'), CATDS: 8.7591953148760202E-3) was 1260 nM.

On to `Cl.Nc1c(C(=O)c2cccc(C#CCN3CCCCC3)c2)cnn1-c1ccc(F)cc1` [RO1154461-001], for which the potency estimated from few doses with CSK (compound concentrations: 100 nM and 1000 nM (sheet 'Samples'), CATDS: 1.25977312115917E-2) was 877 nM; in the assay with EPHA1 (compound concentrations: 100 nM and 1000 nM (sheet 'Samples'), CATDS: 1.62394808146854E-2), 463 nM; in the assay on EPHB3 (compound concentrations: 100 nM and 1000 nM (sheet 'Samples'), CATDS: 1.0883176780773701E-2) it was 1390 nM; in the assay with RIPK2 (compound concentrations: 100 nM and 1000 nM (sheet 'Samples'), CATDS: 1.2186963927709901E-2), 966 nM.

Consider `CN(c1ccc(NC(=O)Nc2cccc(Cl)c2)cc1)c1ccnc(N)n1.Cl` [GW830707A], for which the potency estimated from few doses with CDC42BPA was 1270 nM; in the assay with CDC42BPG (compound concentrations: 100 nM and 1000 nM (sheet 'Samples'), CATDS: 2.2022337119778398E-2), 40.9 nM; in the assay on MTOR (compound concentrations: 100 nM and 1000 nM (sheet 'Samples'), CATDS: 2.8595787466671799E-2) it was 22.6 nM; with PRKG1 (compound concentrations: 100 nM and 1000 nM (sheet 'Samples'), CATDS: 9.7555331639362503E-2), 3.28 nM; in the assay with ROCK1 (compound concentrations: 100 nM and 1000 nM (sheet 'Samples'), CATDS: 3.6596827517009503E-2), 14.2 nM.

As to `CNC(=O)c1ccccc1Nc1nc(Nc2ccc(N3CCOCC3)cc2)ncc1Cl.Cl` [GSK1576028A], the figures for the potency estimated from few doses in the assay with AXL (setting [1]), with LYN and with ULK1 (setting [1]) were 732 nM, 1010 nM and 1420 nM, respectively.

As for `NCCNS(=O)(=O)c1ccc(-c2ccnc3[nH]ccc23)cc1` [GSK977617A], the potency estimated from few doses is 1330 nM in the assay on AXL (setting [1]); 442 nM in the assay with CDC42BPG (setting [1]); 757 nM in the assay with CSK (setting [1]); 723 nM in the assay on EPHA1 (setting [1]); 1780 nM in the assay on EPHB3 (setting [1]); 936 nM in the assay with LYN. Besides, the potency estimated from few doses with PKN2 (setting [1]) was 1190 nM; in the assay on PRKG1 (setting [1]) it was 621 nM; with RIPK2 (setting [1]), 974 nM; in the assay on ULK1 (setting [1]), 718 nM.

In the case of `CCn1c(-c2nonc2N)nc2c(C#CC(C)(C)O)nc(OC[C@@H](N)c3ccccc3)cc21` [GSK938890A], the potency estimated from few doses in the assay with PRKG1 (compound concentrations: 100 nM and 1000 nM (sheet 'Samples'), CATDS: 5.6529109044468798E-2) is 866 nM.

With `O=C1NC(=O)/C(=C/c2ccc3ncccc3c2)S1` [RO4603632-000], the potency estimated from few doses with PIK3CG (compound concentrations: 100 nM and 1000 nM (sheet 'Samples'), CATDS: 0.208226533332634) is 948 nM.

As for `CCOc1nccc2c1nc(-c1nonc1N)n2CC` [SB-737198], the potency estimated from few doses in the assay on PKN2 (compound concentrations: 100 nM and 1000 nM (sheet 'Samples'), CATDS: 0.50424526517456403) was 231 nM.

Turning to `Cl.Cl.NCC(C(=O)Nc1cc(Br)c(-c2ccnc3[nH]ccc23)s1)c1ccccc1.NCC(C(=O)Nc1cc(Br)c(-c2ccnc3[nH]ccc23)s1)c1ccccc1` (stereo not shown) [GSK1269851A], the potency estimated from few doses in the assay on AXL (setting [1]) is 1610 nM; in the assay on CSK (setting [1]), 674 nM; in the assay with EPHA1 (setting [1]), 516 nM; in the assay on EPHB3 (setting [1]), 1180 nM; with LYN, 586 nM; in the assay with ROCK1 (setting [1]), 894 nM. Moreover, in the assay on ULK1 (setting [1]), the potency estimated from few doses was 705 nM.

Take `CN1C[C@@H]2Cn3c(c(C4=C(c5cn(C)c6ccccc56)C(=O)NC4=O)c4ccccc43)C[C@H]2C1.Cl` [RO0320234-001]: the potency estimated from few doses in the assay with AXL (setting [1]) was 1340 nM; with CSK (setting [1]) it was 552 nM; in the assay with EPHA1 (setting [1]) it was 368 nM; with EPHB3 (setting [1]), 1030 nM; with LYN, 158 nM; in the assay with MTOR (setting [1]), 186 nM. Moreover, the potency estimated from few doses in the assay with PIK3CG (setting [1]) was 1400 nM; with RIPK2 (setting [1]), 407 nM; in the assay on ULK1 (setting [1]), 768 nM.
